According to the supplement of paper PMC9262897, “Low-cost anti-mycobacterial drug discovery using engineered E. coli” (Nature Communications, 2022):
Structures can show the parent of a compound that is named as a salt. ± gives the standard deviation of the averaged measurements.

Each compound was assayed on E. coli TESEC Mtb Alr (assay: growth (OD600 after 10 h); higher = more growth (less inhibition)). Conditions: arabinose 1000 nM; compound 0.1 mM; raw OD600 reference: median of DMSO wells 0.294, cell-free background 0.041.
Description: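 TESEC Mtb Alr E. coli, or the Alr+ wild-type control, in 384-well plates with Prestwick library compounds at 0.1 mM and 1% DMSO, across arabinose induction levels of 1E3 to 1E7 nM. Growth is read as OD600 after 10 h at 37 °C in triplicate biological replicates.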
In the case of `N=c1nc(N2CCCCC2)cc(N)n1O` [Minoxidil], the growth is reported as 0.28 ± 0.0067. Work on `CC(=O)NC[C@H]1CN(c2ccc(N3CCOCC3)c(F)c2)C(=O)O1` [Linezolid] yielded a growth of 0.0465 ± 0.0021. Compound `CC(O)(P(=O)(O)O)P(=O)(O)O` [Etidronic acid, disodium salt] has a growth of 0.331 ± 0.0087. For `COc1ccc2cc([C@@H](C)C(=O)O)ccc2c1` [(R) -Naproxen sodium salt], the growth was 0.311 ± 0.018. Work on `NC1CCN(c2nc3c(cc2F)c(=O)c(C(=O)O)cn3-c2ccc(F)cc2F)C1` (centres undefined) [Tosufloxacin hydrochloride] yielded a growth of 0.048 ± 0.0026. For `O=C(NCCNCC(O)COc1ccc(O)cc1)N1CCOCC1` (centres undefined) [Xamoterol hemifumarate], the growth was 0.303 ± 0.014. Compound `Cc1cc2cc3c(C)cc(=O)oc3c(C)c2o1` [Trioxsalen] has a growth of 0.312 ± 0.0079. Work on `CCCCC(=O)O[C@H]1CC[C@H]2[C@@H]3CCc4cc(O)ccc4[C@H]3CC[C@]12C` [Estradiol Valerate] yielded a growth of 0.307 ± 0.0067. `CCCc1ncc(C[n+]2ccccc2C)c(N)n1` [Amprolium hydrochloride] gave a growth of 0.284 ± 0.029. `COC1=C(OC)C(=O)C(CCCCCCCCCCO)=C(C)C1=O` [Idebenone] showed a growth of 0.0428 ± 0.0023. Work on `CC(N/C(=N\C#N)Nc1ccncc1)C(C)(C)C` (centres undefined) [Pinacidil] yielded a growth of 0.274 ± 0.011. `C[C@H]1C[C@H]2[C@@H]3CCC4=CC(=O)C=C[C@]4(C)[C@@]3(F)[C@@H](O)C[C@]2(C)[C@@]1(O)C(=O)CO` [Betamethasone] showed a growth of 0.231 ± 0.031. `Fc1ccc(C(c2ccc(F)cc2)N2CCN(C/C=C/c3ccccc3)CC2)cc1` [Flunarizine dihydrochloride] gave a growth of 0.11 ± 0.019. `CCC(NC(C)C)C(O)c1ccc(O)c(O)c1` (centres undefined) [Isoetharine mesylate salt] showed a growth of 0.303 ± 0.012. In the case of `C[C@H]1O[C@@H](O[C@H]2[C@@H](O)C[C@H](O[C@H]3[C@@H](O)C[C@H](O[C@H]4CC[C@@]5(C)[C@H](CC[C@@H]6[C@@H]5C[C@@H](O)[C@]5(C)[C@@H](C7=CC(=O)OC7)CC[C@]65O)C4)O[C@@H]3C)O[C@@H]2C)C[C@H](O)[C@@H]1O` [Digoxin], the growth is reported as 0.282 ± 0.01. `CC(C)(O/N=C(\C(=O)N[C@@H]1C(=O)N2C(C(=O)[O-])=C(C[n+]3ccccc3)CS[C@H]12)c1csc(N)n1)C(=O)O` [Ceftazidime pentahydrate] showed a growth of 0.0435 ± 0.0041. `Cc1cccc(C)c1NC(=O)C(C)N` (centres undefined) [Tocainide hydrochloride] was tested, and the growth was 0.318 ± 0.0085. `CCCCNc1cc(C(=O)O)cc(S(N)(=O)=O)c1Oc1ccccc1` [Bumetanide] gave a growth of 0.261 ± 0.021. `CCCSc1ccc2[nH]c(NC(=O)OC)nc2c1` [Albendazole] gave a growth of 0.274 ± 0.021. For `O=c1[nH]cc(F)c(=O)[nH]1` [5-fluorouracil], the growth was 0.155 ± 0.012. `CCN(CC)CCOC(=O)C(c1ccccc1)c1ccccc1` [Adiphenine hydrochloride] gave a growth of 0.309 ± 0.033. `CCCCc1cc2ccccc2c(OCCN(C)C)n1` [Dimethisoquin hydrochloride] gave a growth of 0.182 ± 0.0035. `Nc1ccc(S(=O)(=O)Nc2nccs2)cc1` [Sulfathiazole] showed a growth of 0.275 ± 0.013. With `Nc1c2c(nc3ccccc13)CCCC2` [Tacrine hydrochloride] the growth was 0.263 ± 0.012. With `O=C(O)c1cc(/N=N/c2ccc(S(=O)(=O)Nc3ccccn3)cc2)ccc1O` [Sulfasalazine] the growth was 0.308 ± 0.0065. `Oc1c(Cl)cc(Cl)c(Cl)c1Cc1c(O)c(Cl)cc(Cl)c1Cl` [Hexachlorophene] was tested, and the growth was 0.04387 ± 0.00038. With `CC(C)(C)NC(=O)[C@@H]1C[C@@H]2CCCC[C@@H]2CN1C[C@@H](O)[C@H](Cc1ccccc1)NC(=O)[C@H](CC(N)=O)NC(=O)c1ccc2ccccc2n1` [Saquinavir mesylate] the growth was 0.0535 ± 0.0019. For `CN1CCN(C2=Nc3cc(Cl)ccc3Nc3ccccc32)CC1` [Clozapine], the growth was 0.206 ± 0.0044. For `COc1ccc(C2CNC(=O)C2)cc1OC1CCCC1` (centres undefined) [Rolipram], the growth was 0.275 ± 0.012. Compound `C[C@H](Cc1cc2c(c(C(N)=O)c1)N(CCCO)CC2)NCCOc1ccccc1OCC(F)(F)F` [Silodosin] has a growth of 0.251 ± 0.0074. `COCCCOc1ccnc(C[S+]([O-])c2nc3ccccc3[nH]2)c1C` (centres undefined) [Rabeprazole Sodium salt] was tested, and the growth was 0.213 ± 0.023. `O=C(O)c1cccnc1Nc1cccc(C(F)(F)F)c1` [Niflumic acid] showed a growth of 0.0693 ± 0.0078. With `C[C@]12CC[C@@H]3c4ccc(O)cc4C[C@@H](CCCCCCCCC[S+]([O-])CCCC(F)(F)C(F)(F)F)[C@H]3[C@@H]1CC[C@@H]2O` (some centres undefined) [Fulvestrant] the growth was 0.296 ± 0.016. `CC(C)(C)NCC(O)COc1cccc2c1CC(O)C(O)C2` (centres undefined) [Nadolol] showed a growth of 0.303 ± 0.014.
